Measured values reported in PMC4336329 (PLoS ONE, 2015).
About 14,000 (4.5%) of roughly 310,000 compounds showed an effect of 50% or more. Effects have a minus sign here. For the sample, strong results were picked, then their nearest neighbours and some compounds at random.

Biological target: human ether-à-go-go-related gene (hERG) potassium channel (human, UniProt Q12809)
Assay: primary screen, population patch clamp on CHO cells stably expressing hERG; higher = less effect of the substance
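Further: peak tail current of the secondary pulse compared with the same well before compound.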

human ether-à-go-go-related gene (hERG) potassium channel, sequence (Q12809 whole entry, looked up): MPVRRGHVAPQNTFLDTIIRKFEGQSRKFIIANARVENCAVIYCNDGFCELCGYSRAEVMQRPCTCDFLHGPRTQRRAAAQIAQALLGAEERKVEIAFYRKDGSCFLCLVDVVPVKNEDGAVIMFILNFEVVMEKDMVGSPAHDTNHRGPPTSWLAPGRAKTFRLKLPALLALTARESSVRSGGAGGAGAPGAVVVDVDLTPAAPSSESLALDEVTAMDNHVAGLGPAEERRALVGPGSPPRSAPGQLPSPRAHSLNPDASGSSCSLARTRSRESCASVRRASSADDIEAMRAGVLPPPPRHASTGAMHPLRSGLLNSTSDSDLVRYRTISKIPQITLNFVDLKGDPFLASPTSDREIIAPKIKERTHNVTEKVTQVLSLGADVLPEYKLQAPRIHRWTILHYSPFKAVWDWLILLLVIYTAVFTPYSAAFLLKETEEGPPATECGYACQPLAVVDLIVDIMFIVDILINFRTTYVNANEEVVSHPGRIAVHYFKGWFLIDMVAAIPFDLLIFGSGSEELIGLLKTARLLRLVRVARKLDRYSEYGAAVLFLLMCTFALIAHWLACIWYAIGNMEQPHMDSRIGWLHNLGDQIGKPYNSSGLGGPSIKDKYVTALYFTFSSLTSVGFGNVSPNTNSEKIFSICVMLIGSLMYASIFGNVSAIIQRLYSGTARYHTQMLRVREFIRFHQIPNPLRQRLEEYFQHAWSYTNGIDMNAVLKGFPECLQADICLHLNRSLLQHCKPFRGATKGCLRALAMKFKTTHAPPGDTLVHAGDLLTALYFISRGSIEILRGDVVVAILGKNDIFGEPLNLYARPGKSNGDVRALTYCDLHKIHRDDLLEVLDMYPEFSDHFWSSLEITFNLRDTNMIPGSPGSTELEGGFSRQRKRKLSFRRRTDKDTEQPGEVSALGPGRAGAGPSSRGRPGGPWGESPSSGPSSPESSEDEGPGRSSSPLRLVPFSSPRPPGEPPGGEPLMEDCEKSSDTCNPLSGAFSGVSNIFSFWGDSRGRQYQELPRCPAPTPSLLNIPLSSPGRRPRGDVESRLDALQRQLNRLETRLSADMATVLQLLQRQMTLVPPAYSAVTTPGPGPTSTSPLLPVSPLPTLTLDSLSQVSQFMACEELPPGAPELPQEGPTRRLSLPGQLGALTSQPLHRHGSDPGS

| Structure (SMILES) | hERG current change (%, negative = inhibition) at 10uM |
| --- | --- |
| Cc1ccc(S(=O)(=O)N(C)c2ccc(OCC(=O)Nc3nc4ccccc4s3)cc2)cc1 | 17.8% |
| CCN(CC)S(=O)(=O)c1ccc2nc(CCl)[nH]c2c1 | -16.7% |
| Cc1cc(/C=N/NC(=O)c2nn(C)cc2Cl)c(C)n1-c1cccc(Br)c1 | 8.09% |
| c1ccc2[nH]c(CCCc3nc4ccccc4[nH]3)nc2c1 | -7.32% |
| Fc1ccc(-n2c(Cc3ccccc3)nnc2SCc2nc(-c3ccc(Cl)cc3)no2)cc1 | -1.6% |
| COc1ccc(-c2cc(C)no2)cc1S(=O)(=O)N(C)c1ccc(C)c(C)c1 | -1.83% |
| CC(C)=C1C2CCC1C1C(=O)N(c3ccc(C)c(C)c3)C(=O)C21 (stereo not shown) | 3.55% |
| Cc1ccc2occ(CN3CC4CC(C3)c3cccc(=O)n3C4)c(=O)c2c1 (stereo not shown) | -63.9% |
| COc1ccc(-c2nn(-c3ccccc3)cc2/C=N/NC(=O)c2ccc(Br)o2)cc1 | -0.138% |
| O=[N+]([O-])c1ccc(Oc2cnc3ccccc3n2)cc1 | 7.44% |
| CC1(C)OC(=O)C(=NNc2ccccc2[N+](=O)[O-])C(=O)O1 | 24.3% |
| O=C(CSc1nc(=O)n(CCCN2CCOCC2)c2c1CCCC2)Nc1ccc(F)cc1 | -43.7% |
| CCCc1cc(=O)oc2cc(C)cc(OCC(=O)Nc3ccccn3)c12 | 13.2% |
| COc1cccc(-n2c(=S)sc3c(=O)n(-c4ccccc4C)c(SCC(=O)O)nc32)c1 | 16.5% |
| O=S(=O)(NC1CCCCC1)c1ccc(N2CCOCC2)nc1 | -2.81% |
| COC(=O)C1=C(C)N(Cc2cccnc2)C(=O)/C1=C\c1sccc1C | -79.2% |
| CSc1cccc(NS(=O)(=O)c2ccc(-c3coc(C)n3)cc2)c1 | 22.6% |
| Cc1nc2ccc(-c3nc4ccccc4[nH]3)cc2[nH]1 | 7.78% |
| CC(=O)c1ccc(N2CCCC2)c(F)c1 | 1.88% |
| O=C(NC1CCN(Cc2ccccc2)CC1)c1ccccc1OCc1ccccc1Cl | -69.2% |
| C[C@@H](C(=O)NCc1ccc(S(C)(=O)=O)cc1)[C@@H]1C[C@@]1(C)[C@@H](NC(=O)OCc1ccccc1)c1ccccc1 | -75.1% |

| Structure (SMILES) | hERG current change (%, negative = inhibition) at 10uM |
| --- | --- |
| CC(C)c1ccc(/C=N/N2CCCCC2)cc1.O=C(O)C(=O)O | -84.3% |
| CN(Cc1ncc[nH]1)Cc1cn(-c2ccccc2)nc1-c1ccc2c(c1)OCO2 | -60.1% |
| CCNc1nc(=S)nc(NC(C)C)[nH]1 | 29.6% |
| CCn1ccnc1[C@@H]1C[C@H]2CN(Cc3cccc(Cl)c3)C(=O)[C@]23CCCN13 | -39.3% |
| CC(=O)O.Cc1nc2nc(CSc3nnc(C)s3)cc(=O)n2[nH]1 | 13.9% |
| O=C(COC(=O)/C=C/C(=O)OCC(=O)Nc1ccccc1F)Nc1ccccc1F | 12.9% |
| O=c1[nH]nc(-c2ccc(F)cc2)cc1Cc1ccccc1 | 3.89% |
| CC(=O)N1CCC2(CC1)CC(=O)c1cc(OCC(=O)N3CCN(C)CC3)ccc1O2 | 1.86% |
| CSC1=N/C(=C\c2ccccc2F)C(=O)S1 | -3.24% |
| CC(C)c1ccc(NC(=S)NCCc2c[nH]c3ccccc23)cc1 | 10.8% |
| CNC(=O)c1c(NC(=O)c2ccco2)sc(C)c1C | 1.42% |
| O=C(c1cc(-c2cccc(Cl)c2)nc2ccccc12)N1CCCC1 | -40.2% |
| O=[N+]([O-])c1ccc(-n2ccnc2)cc1 | 7.95% |
| CCOC(=O)c1cnc(Nc2ccc(OCC)cc2)nc1C | 12.6% |
| CCn1c(COc2ccc(=O)n(-c3ccccc3)n2)nnc1SCC(=O)OC | 9.02% |
| CCOc1ccc(N(CC)C(=O)Cc2c(C(=O)O)n(C)c3ccccc23)cc1 | 16.8% |
| COc1cc(Nc2ccc(S(=O)(=O)N3CCN(C)CC3)cc2[N+](=O)[O-])cc(OC)c1 | -28.6% |
| O=C(C1CCC1)N1CCN(c2ccccc2)CC1 | 13.6% |
| COc1ccccc1C(=O)NC(CCSC)C(=O)NCC(c1cccs1)N(C)C (stereo not shown) | 2.41% |
| O=C(O)c1ccc(S(=O)(=O)c2ccc(Sc3ccc(C(=O)O)c(C(=O)O)c3)cc2)cc1 | 23.3% |
| O=C(Oc1c(-c2ccccc2)c(=O)n2c3c(cccc13)CC2)c1ccccc1 | -9.09% |

| Structure (SMILES) | hERG current change (%, negative = inhibition) at 10uM |
| --- | --- |
| Cc1ncc(CN2CCCC(C(=O)c3sccc3C)C2)s1 (stereo not shown) | 24.7% |
| OCCC#Cc1ccc(CN2CCN(CCc3ccccc3)C(CCO)C2)cc1 (stereo not shown) | -20.7% |
| CCN1C(=O)C(=C2C=C(C)N(Cc3ccco3)C(C)=C2)C(=O)N(CC)C1=S | -35% |
| CC(C)Oc1ccc(C(CC(=O)O)c2ccc(F)cc2)cc1 (stereo not shown) | 6.58% |
| Cc1cc(C)cc(NC(=O)CCCSc2nc3ccccc3[nH]2)c1 | -2.7% |
| CN1CCN(C(=O)c2ccc3c(c2)N(C)C(=O)/C(=C/c2cccc(Cl)c2)S3)CC1 | -55.1% |
| N#Cc1nc(COc2ccc(F)cc2)oc1NCCCn1ccnc1 | -64.2% |
| O=C(NCCCCc1ccccc1)C12CN(Cc3ccccc3)CC1C(c1ccc([N+](=O)[O-])cc1)=NO2 (stereo not shown) | 5.9% |
| COc1ccc(NC(C)=O)cc1S(=O)(=O)N1CCN(C(=O)c2ccccc2F)CC1 | -7.16% |
| CN(CC1COCCO1)C(=O)c1cc(COc2c(F)cccc2F)on1 (stereo not shown) | 6.62% |
| COc1ccc(OCC(O)CN(CC(O)COc2ccc(OC)cc2)c2cccc(O)c2)cc1 (stereo not shown) | 2.41% |
| Cc1cc(N(C)C)nc(Nc2ccccc2)n1 | -56.8% |
| O=C(CSc1nnc(NC(=O)c2ccccc2F)s1)Nc1ccccc1F | 30.9% |
| CCOCCn1c(=O)c2c(nc3n2CC(C)CN3CCc2ccccc2)n(C)c1=O (stereo not shown) | -71.5% |
| Cc1csc(N2CCN(c3cc4c(cc3Cl)nc(-c3ccncc3)n4CCCN3CCCC3)CC2)n1 | -64.8% |
| CCC(CC)C(=O)Nc1nnc(S(=O)(=O)N2CCCCCC2)s1 | 1.54% |
| COc1ccccc1N1CCN(CCN2C(=O)CC(=C3c4ccccc4-c4ccccc43)C2=O)CC1.Cl | 0.408% |
| CC(=O)N1CCN(CCN=CC2=C(O)CC(c3ccc(Cl)cc3)CC2=O)CC1 (stereo not shown) | -15.7% |
| Cn1cc(CN2CC3C[C@@H]4CC2C[C@H](C3)C4)c(-c2ccc3c(c2)OCCO3)n1 | -8.66% |
| O=C(O)C(=O)O.O=C(c1ccccc1)N1CCN(Cc2ccccc2)CC1 | -9.23% |
| CC(C)CCN1CCN(CC#Cc2ccccc2)CC1CCO (stereo not shown) | -49.9% |

| Structure (SMILES) | hERG current change (%, negative = inhibition) at 10uM |
| --- | --- |
| O=C(COC(=O)c1ccc(Br)o1)Nc1ccc(Br)cc1 | 19% |
| CC(=O)Nc1ccc(/C=C/C(=O)c2ccc3c(c2)OCCO3)cc1 | -0.901% |
| Cc1ccc(C(=O)c2c3ccccc3[n+]([O-])n2CCC(N)=O)cc1 | -5.98% |
| CCc1ccc(-c2nc(CN3CCC(C(=O)N4CCN(c5ccccn5)CC4)CC3)c(C)o2)cc1 | -68.5% |
| COC1CCCCC1NCCc1ccccc1.O=C(O)C(=O)O (stereo not shown) | -0.725% |
| O=C(CCn1nc(-c2ccc(Cl)cc2)ccc1=O)N1CCN(c2ccc(F)cc2)CC1 | -52.9% |
| COc1ccc(N2CCN(c3nc4cc(C)ccc4cc3C=O)CC2)cc1 | 16.6% |
| Cc1cccc(NC(=O)CN2CCN(CC(=O)Nc3cccc(C)c3)CC2)c1 | -63.7% |
| Cc1ccc(OCCNCC(O)COc2ccccc2)cc1.O=C(O)C(=O)O (stereo not shown) | -44.2% |
| Cc1cc(C)nc(N2CCN(c3ccc(F)cc3)CC2)n1 | 13.2% |
| CCCCNC(=S)N(C)/N=C/c1ccc(OCc2ccc(C(=O)OC)cc2)c(OC)c1 | 11.8% |
| Cc1c(C(=O)NCCCN2CCOCC2)sc2nc(-c3ccc(F)cc3)cn12 | -60.9% |
| ClCc1ncc(-c2ccc(Cl)cc2)o1 | 33.5% |
| O=C(c1ccc(F)cc1)N1CCC2(CC1)NCCc1[nH]cnc12 | 4.43% |
| Cc1ccc(S(=O)(=O)/N=C(/c2ccccc2)N(C)C)c(C)c1 | 12.7% |
| Cc1ccc(SCC(=O)N2CCC(C(N)=O)CC2)cc1 | 13.2% |
| CCc1nc(CN2CCN(c3ccc(C(F)(F)F)cn3)CC2)c(C)[nH]1 | -55.6% |
| COc1cc(C(=O)Nc2nc(-c3ccc(C)cc3)cs2)ccc1OCC(=O)N1CCOCC1 | -18.9% |
| Cc1ccc(N=Cc2ccc(O)cc2O)cc1F | 20.6% |
